The record followed here is PubChem BioAssay (NCI).

Test systems include NCI-H23 lung; NCI-H226 lung; NCI-H322M lung; HOP-62 NSCLC; NCI-H460 lung; HOP-92 NSCLC; A549/ATCC NSCLC; 786-0 renal; COLO 205 colon; DU-145 prostate; K-562 leukemia; MALME-3M melanoma; MDA-MB-231 breast; RXF 393 renal; SF-268 CNS; SF-295 CNS; SF-539 CNS; UACC-257 melanoma; M14 melanoma.
Holding throughout (test): NCI-60 one-dose screen, 48 h (100 = growth as untreated, 0 = no growth, -100 = all killed)
What all share (conditions): 10 µM unless noted

Molecules are shown by their SMILES. About 83,000 compounds went through this panel and 20% of them were active in at least one assay; those are over-represented in the sample as a whole.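 Cell lines were cultured in 96-well plates, exposed to a single compound concentration, and assessed for percent growth 48 hours later.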 Values without a mark were called inactive. Active and inactive are the calls of the source. The calls were made as follows: active = growth percent below 10; inactive = the rest.

For `O=Cc1ncc(-c2ccc(C(F)(F)F)cc2)c(NC2CCCCCC2)n1`, the growth in the test on NCI-H23 lung is -73.1% [100 µM] (active); in the test with NCI-H226 lung it was 28.2% [100 µM]; in the test with NCI-H322M lung, -5.95% [100 µM] (active); in the test with HOP-62 NSCLC, -94.9% [100 µM] (active); with NCI-H460 lung, -51.3% [100 µM] (active); in the test on HOP-92 NSCLC, -95.4% [100 µM] (active). In addition, the growth in the test with A549/ATCC NSCLC was -79.2% [100 µM] (active); with 786-0 renal, -82.1% [100 µM] (active); with COLO 205 colon it was -60.5% [100 µM] (active); with DU-145 prostate, -92.9% [100 µM] (active); in the test with K-562 leukemia, -50.2% [100 µM] (active); in the test with MALME-3M melanoma it was -92% [100 µM] (active). In addition, the growth was -87.8% [100 µM] (active) with MDA-MB-231 breast; -80.2% [100 µM] (active) in the test with RXF 393 renal; -83.9% [100 µM] (active) with SF-268 CNS; -86.3% [100 µM] (active) in the test on SF-295 CNS; -96.8% [100 µM] (active) with SF-539 CNS; -92% [100 µM] (active) with UACC-257 melanoma. Besides, the growth in the test with M14 melanoma was -91.6% [100 µM] (active).

`C[C@@H]1C[C@@H]([C@@H](CC2CC(=O)NC(=O)C2)OC(=O)CC(=O)c2ccccc2)C(=O)[C@@H](C)C1`: the growth with NCI-H23 lung is 13.9%; in the test on NCI-H226 lung it was 4.07% (active); in the test with NCI-H322M lung it was -19.5% (active); in the test with HOP-62 NSCLC it was 13.5%; in the test on NCI-H460 lung it was 12.1%; in the test with HOP-92 NSCLC, 9.2% (active). In addition, the growth is 1.76% (active) in the test with A549/ATCC NSCLC; 1.2% (active) with 786-0 renal; 10.2% with COLO 205 colon; 11.8% with DU-145 prostate; 17.7% in the test with K-562 leukemia; -0.912% (active) with MALME-3M melanoma. For the same molecule, the growth with MDA-MB-231 breast is 17.5%; in the test on RXF 393 renal, -13.7% (active); with SF-268 CNS, 15.6%; in the test with SF-295 CNS, 4.68% (active); with SF-539 CNS it was 5.1% (active); in the test with UACC-257 melanoma it was -4.59% (active). In addition, the growth with M14 melanoma was 10.9%.

On to `CC(C)N(Cc1ccccc1)c1c(Cl)ssc1=O`, for which the growth with NCI-H23 lung was 106%; in the test on NCI-H226 lung it was 101%; in the test on NCI-H322M lung it was 109%; in the test with HOP-62 NSCLC it was 113%; in the test with NCI-H460 lung, 109%; with HOP-92 NSCLC it was 82.5%. Further, the growth is 88.8% in the test with A549/ATCC NSCLC; 102% with 786-0 renal; 106% with COLO 205 colon; 94.9% in the test on DU-145 prostate; 108% in the test on K-562 leukemia; 104% in the test with MALME-3M melanoma. For the same molecule, the growth in the test with MDA-MB-231 breast is 89.3%; in the test on RXF 393 renal, 74.8%; in the test with SF-268 CNS, 118%; with SF-295 CNS, 108%; with SF-539 CNS, 96%; in the test with UACC-257 melanoma it was 94.3%. Also, in the test on M14 melanoma, the growth is 91%.

For the molecule `COc1ccc(C2=NN(C=O)C(c3cccc(Nc4ccnc5cc(Cl)ccc45)c3)C2)cc1` (stereo not drawn), the growth in the test with NCI-H23 lung was 23.5%; in the test on NCI-H226 lung it was 39.7%; in the test with NCI-H322M lung, 45.8%; in the test on HOP-62 NSCLC it was 13.2%; in the test with NCI-H460 lung, 14.3%; in the test on HOP-92 NSCLC, 36.9%. Further, the growth with A549/ATCC NSCLC was 30.2%; with 786-0 renal it was 28.5%; with COLO 205 colon, 0.0234% (active); in the test with DU-145 prostate, 33.2%; in the test with K-562 leukemia, 6.65% (active); in the test on MALME-3M melanoma, 25.2%. Moreover, the growth is 42.4% with MDA-MB-231 breast; 17.2% with RXF 393 renal; 41.2% in the test on SF-268 CNS; 0.467% (active) in the test on SF-295 CNS; 9.03% (active) in the test on SF-539 CNS; 23.2% in the test on UACC-257 melanoma. Moreover, in the test with M14 melanoma, the growth was 19.1%.

`Nc1c(C(=O)Nc2cccc(Cl)c2)sc2nc3c(cc12)C(O)CCC3` (stereo not drawn): the growth in the test with NCI-H23 lung was 29.8%; with NCI-H226 lung, 62.3%; in the test on NCI-H322M lung, 62.3%; with HOP-62 NSCLC, 46.8%; in the test with NCI-H460 lung it was 11.2%; in the test on HOP-92 NSCLC it was 13.6%. The growth was 24.7% in the test on A549/ATCC NSCLC; 53.3% in the test with 786-0 renal; 5.9% (active) with COLO 205 colon; 7.3% (active) in the test on DU-145 prostate; 10.6% in the test on K-562 leukemia; 40.2% with MALME-3M melanoma. Moreover, the growth with MDA-MB-231 breast was 42.6%; with RXF 393 renal it was -25.4% (active); in the test on SF-268 CNS it was 50.2%; in the test on SF-295 CNS, 13.7%; in the test on SF-539 CNS, -24.9% (active); in the test on UACC-257 melanoma, 66.1%. In addition, the growth with M14 melanoma is 17.1%.

As to `COP(=O)(OC)C(c1ccc(O)cc1)(c1ccc(O)cc1)c1ccc(O)cc1`, the growth in the test on NCI-H23 lung was 114%; in the test on NCI-H226 lung, 99.7%; in the test with NCI-H322M lung it was 103%; with HOP-62 NSCLC, 83.3%; in the test on NCI-H460 lung, 113%; with HOP-92 NSCLC, 79.3%. In addition, the growth was 99.9% in the test with A549/ATCC NSCLC; 82.4% with 786-0 renal; 123% with COLO 205 colon; 105% in the test with DU-145 prostate; 90.6% in the test on K-562 leukemia; 127% in the test on MALME-3M melanoma. In addition, the growth in the test on MDA-MB-231 breast is 93.7%; with RXF 393 renal, 67.2%; in the test with SF-268 CNS, 106%; with SF-295 CNS it was 82.7%; with SF-539 CNS, 107%; in the test on UACC-257 melanoma, 100%. In the test with M14 melanoma, the growth is 86%.

Take `COc1cccc(/C=N\NC(=O)c2ccncc2)c1O`: the growth with NCI-H23 lung was 58.5%; with NCI-H226 lung it was 61.8%; with NCI-H322M lung it was 19%; in the test with HOP-62 NSCLC, 50.8%; in the test on NCI-H460 lung it was 15.9%; with HOP-92 NSCLC it was 55.1%. The growth in the test with A549/ATCC NSCLC is 73.2%; in the test on 786-0 renal it was 35.5%; in the test on COLO 205 colon it was 50.1%; in the test with DU-145 prostate, 51.7%; in the test with K-562 leukemia it was 71.2%; with MALME-3M melanoma, 68.3%. Besides, the growth in the test on MDA-MB-231 breast was 47.1%; in the test on RXF 393 renal, 57.3%; in the test on SF-268 CNS it was 42.2%; with SF-295 CNS, 55.8%; in the test with SF-539 CNS it was 55.7%; with UACC-257 melanoma, 49.6%. For the same molecule, in the test on M14 melanoma, the growth was 34.4%.
